Compounds without any hit were thinned out: in the full panel of roughly 83,000, 20% have a hit.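 Cell lines were cultured in 96-well plates, exposed to a single compound concentration, and assessed for percent growth 48 hours later.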 Values without a mark were called inactive. Calls of active or inactive are those of the source. The calls were made as follows: active = growth percent below 10; inactive = the rest.

38 molecules from PubChem BioAssay (NCI) can be followed below.

The first experiment deals with UACC-62 melanoma. Description: NCI-60 one-dose screen, 48 h (100 = growth as untreated, 0 = no growth, -100 = all killed). Conditions: 10 µM unless noted.
For `CCOc1ccc(C(=O)NCC(C)C)cc1`, the growth is 101%.

Turning to `CCOC(=O)C(=O)CC(=O)c1ccccc1`, the growth was 93.3%.

Take `C=CCOc1ccc(Cl)cc1Cl`: the growth was 92.7%.

As for `C#CCSc1nnnn1-c1ccccc1`, the growth is 101%.

In the case of `CCOC(=O)c1c(C)[nH]c(C)c1C=O`, the growth is 91.2%.

Regarding `C/C(Cc1ccccc1)=N\O`, the growth is 106%.

`Nc1cc2ccccc2c(O)c1O`: the growth is 90.9%.

With `NNC(=O)N/N=C1\C(=O)N(c2nccs2)C(=O)C(=O)C1c1nc2ccccc2s1` (configuration not stated), the growth is 90.5%.

Regarding `S=c1nc(-c2ccccn2)c(-c2ccccn2)n[nH]1`, the growth is 116%.

Regarding `Nc1nc(Cl)cc(Cl)n1`, the growth was 107%.

On to `CC1(C)C2CCC1(C)C1(C2)OCCS1` (configuration not stated), for which the growth is 87%.

Consider `CC(C)(N)CO[C@H]1C[C@H]2CC[C@@]1(C)C2(C)C`, for which the growth is 101%.

Turning to `COC(=O)c1ccc([N+](=O)[O-])c(C)c1`, the growth is 107%.

`CCCCCCCCCc1ccc(OC(C)=O)cc1`: the growth was 107%.

Take `CC(C)=CCC[C@@H](C)[C@H]1CC[C@@]2(C)C3=C(CC[C@]12C)[C@@]1(C)CC[C@H](O)C(C)(C)[C@@H]1CC3`: the growth is 101%.

With `CC(O)C(F)(F)C(F)(F)C(F)(F)F` (configuration not stated), the growth was 115%.

The subject of a further experiment is LOX IMVI melanoma. The description is as above. As to conditions: 10 µM.
In the case of `CC1CC(C)S(=O)(=O)C1` (configuration not stated), the growth was 103%.

As for `Nc1c(Br)cc(O)c2c1C(=O)c1ccccc1C2=O`, the growth was 34.4%.

Consider `NC(CO)(CO)c1ccccc1`, for which the growth is 101%.

Consider `CC(C)N1CC(=O)N2CSCC2C1=O` (configuration not stated), for which the growth is 98.9%.

`CCNC(=O)OCCc1c2ccccc2nc2ccccc12`: the growth is 88.4%.

As to `CCN(CC)CCN1CNC(=S)NC1`, the growth is 95.8%.

Turning to `Oc1cc(O)c2c(c1)O[C@H](c1ccc(O)c(O)c1)[C@@H](O)C2`, the growth was 100%.

With `CN1CCN(C(=S)S)CC1`, the growth is 87.9%.

Turning to `O=c1[nH]c(=O)c2cc(Cl)cc(Cl)c2[nH]1`, the growth is 120%.

For `CCOP(=O)(NC(c1ccccc1)c1ccccc1)OCC`, the growth was 93.1%.

As to `Cc1ccc2nc(N)nnc2c1`, the growth was 100%.

Turning to `NC(=S)N/N=C/c1ccc(Cl)cc1`, the growth was 99.1%.

Regarding `CC(=O)C1C(=O)C(=O)N(c2ccc(Cl)c(Cl)c2)C1=O` (configuration not stated), the growth was 94.4%.

Take `CN1CCCN(C(c2ccccc2)c2ccc(Cl)cc2)CC1` (configuration not stated): the growth was 89.4%.

Regarding `c1ccc(-c2ccc3ccccc3c2)cc1`, the growth was 95.7%.

Consider `CCOC(=O)C(C#N)=C1CCN(C)CC1`, for which the growth was 109%.

Regarding `Ic1cccs1`, the growth is 96.9%.

Consider `O=C(O)c1cccc(-n2ncc(Cl)c(Cl)c2=O)c1`, for which the growth is 92.2%.

In the case of `CCCCn1cnc2c(=O)[nH]cnc21`, the growth is 109%.

As to `CC(=O)N(C(C)=O)c1ccc(C)cc1`, the growth was 92.1%.

Turning to `CCNCC(C)(C)O`, the growth is 101%.

With `COc1cc(C(=O)NC(=S)NCc2ccncc2)cc(OC)c1OC`, the growth is 97.7%.

On to `CCOc1ccc(C(=O)NCC(C)C)cc1`, for which the growth was 97.2%.

In the case of `CCOC(=O)C(=O)CC(=O)c1ccccc1`, the growth is 98.6%.

On to `C=CCOc1ccc(Cl)cc1Cl`, for which the growth is 99.6%.

Regarding `C#CCSc1nnnn1-c1ccccc1`, the growth is 95.1%.

As to `CCOC(=O)c1c(C)[nH]c(C)c1C=O`, the growth was 97.9%.

Regarding `C/C(Cc1ccccc1)=N\O`, the growth was 119%.

`Nc1cc2ccccc2c(O)c1O`: the growth was -52.6% (active).

Take `NNC(=O)N/N=C1\C(=O)N(c2nccs2)C(=O)C(=O)C1c1nc2ccccc2s1` (configuration not stated): the growth is 96.3%.

With `S=c1nc(-c2ccccn2)c(-c2ccccn2)n[nH]1`, the growth was 95.9%.

Consider `Nc1nc(Cl)cc(Cl)n1`, for which the growth was 92.5%.

With `CC1(C)C2CCC1(C)C1(C2)OCCS1` (configuration not stated), the growth was 92.2%.

In the case of `CC(C)(N)CO[C@H]1C[C@H]2CC[C@@]1(C)C2(C)C`, the growth was 98.6%.

With `COC(=O)c1ccc([N+](=O)[O-])c(C)c1`, the growth is 107%.

As to `CCCCCCCCCc1ccc(OC(C)=O)cc1`, the growth was 104%.

For `CC(C)=CCC[C@@H](C)[C@H]1CC[C@@]2(C)C3=C(CC[C@]12C)[C@@]1(C)CC[C@H](O)C(C)(C)[C@@H]1CC3`, the growth is 103%.

Take `CC(O)C(F)(F)C(F)(F)C(F)(F)F` (configuration not stated): the growth was 107%.

The next experiment has as its system SK-MEL-28 melanoma. The experiment is described as above. As to conditions: 10 µM unless noted.
With `CC1CC(C)S(=O)(=O)C1` (configuration not stated), the growth is 111%.

In the case of `Nc1c(Br)cc(O)c2c1C(=O)c1ccccc1C2=O`, the growth was 112%.

For the molecule `NC(CO)(CO)c1ccccc1`, the growth is 106%.

For the molecule `CC(C)N1CC(=O)N2CSCC2C1=O` (configuration not stated), the growth was 111%.

`CCNC(=O)OCCc1c2ccccc2nc2ccccc12`: the growth is 97.7%.

With `CCN(CC)CCN1CNC(=S)NC1`, the growth is 114%.

For the molecule `Oc1cc(O)c2c(c1)O[C@H](c1ccc(O)c(O)c1)[C@@H](O)C2`, the growth is 110%.

On to `CN1CCN(C(=S)S)CC1`, for which the growth is 115%.

Consider `O=c1[nH]c(=O)c2cc(Cl)cc(Cl)c2[nH]1`, for which the growth is 124%.

Turning to `CCOP(=O)(NC(c1ccccc1)c1ccccc1)OCC`, the growth was 106%.

With `Cc1ccc2nc(N)nnc2c1`, the growth is 110%.

As to `NC(=S)N/N=C/c1ccc(Cl)cc1`, the growth was 107%.

As to `CC(=O)C1C(=O)C(=O)N(c2ccc(Cl)c(Cl)c2)C1=O` (configuration not stated), the growth was 103%.

Regarding `CN1CCCN(C(c2ccccc2)c2ccc(Cl)cc2)CC1` (configuration not stated), the growth is 103%.

Turning to `c1ccc(-c2ccc3ccccc3c2)cc1`, the growth is 107%.

For the molecule `CCOC(=O)C(C#N)=C1CCN(C)CC1`, the growth was 134%.

As to `Ic1cccs1`, the growth was 111%.

For the molecule `O=C(O)c1cccc(-n2ncc(Cl)c(Cl)c2=O)c1`, the growth was 102%.

Regarding `CCCCn1cnc2c(=O)[nH]cnc21`, the growth is 107%.

As to `CC(=O)N(C(C)=O)c1ccc(C)cc1`, the growth is 107%.

For `CCNCC(C)(C)O`, the growth was 101%.

For `COc1cc(C(=O)NC(=S)NCc2ccncc2)cc(OC)c1OC`, the growth is 102%.

Consider `CCOc1ccc(C(=O)NCC(C)C)cc1`, for which the growth is 106%.

With `CCOC(=O)C(=O)CC(=O)c1ccccc1`, the growth is 106%.

For `C=CCOc1ccc(Cl)cc1Cl`, the growth is 115%.

Regarding `C#CCSc1nnnn1-c1ccccc1`, the growth was 100%.

Turning to `CCOC(=O)c1c(C)[nH]c(C)c1C=O`, the growth is 109%.

Consider `C/C(Cc1ccccc1)=N\O`, for which the growth was 111%.

For the molecule `Nc1cc2ccccc2c(O)c1O`, the growth was 110%.

Turning to `NNC(=O)N/N=C1\C(=O)N(c2nccs2)C(=O)C(=O)C1c1nc2ccccc2s1` (configuration not stated), the growth was 112%.

For `S=c1nc(-c2ccccn2)c(-c2ccccn2)n[nH]1`, the growth was 114%.

With `Nc1nc(Cl)cc(Cl)n1`, the growth was 119%.

Regarding `CC1(C)C2CCC1(C)C1(C2)OCCS1` (configuration not stated), the growth was 102%.

Turning to `CC(C)(N)CO[C@H]1C[C@H]2CC[C@@]1(C)C2(C)C`, the growth is 94.7%.

On to `COC(=O)c1ccc([N+](=O)[O-])c(C)c1`, for which the growth is 102%.

As to `CCCCCCCCCc1ccc(OC(C)=O)cc1`, the growth was 107%.

Take `CC(C)=CCC[C@@H](C)[C@H]1CC[C@@]2(C)C3=C(CC[C@]12C)[C@@]1(C)CC[C@H](O)C(C)(C)[C@@H]1CC3`: the growth is 104%.

As for `CC(O)C(F)(F)C(F)(F)C(F)(F)F` (configuration not stated), the growth was 108%.
